Screening data as filed in PubChem BioAssay.
MMP13 inh: MMP13 (human) collagenase inhibition; MMP-13 fTHP FRET cleavage, Mca fluorescence; AID 570; P45452; inhibition, % at 4 µM; 0.07% of 65,000 active;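 active = inhibition above the mean of compound-free control plate wells plus 3 SD, cut at about 14% in these data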
ERa SRC1 pot: ER-alpha (human) coactivator binding potentiation | P03372 | AID 639 | coactivator binding (% of control), % at 25.6 µM | 1.3% of 86,000 active | TR-FRET ERalpha-LBD/SRC-Cy5 coactivator binding, 2 h; 100 = basal binding, no effect; in the data active = activity above about 200%;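 also: binding measured in presence of low estradiol as agonist stimulus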
ERa SRC1 inh: blocks coactivator binding to human estrogen receptor alpha. P03372. TR-FRET ER-alpha LBD / SRC-1 peptide, estradiol-bound. inhibition, % at 25.6 µM. 1.7% of 86,000 active. AID 629; in the data active = inhibition above about 50%
ERb coact inh: ER-beta (human) coactivator binding inhibition | TR-FRET ER-beta LBD / SRC1-Cy5 peptide binding; receptor agonist-loaded with 1 µM estradiol | inhibition, % at 25.6 µM | 1.3% of 86,000 active;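 active = compounds whose percent inhibition of the receptor-coactivator binding signal exceeds about 50% in the single-dose screen, limit read from the data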
MT1-MMP txn act: activates MT1-MMP transcription. HT1080 MT1-MMP promoter luciferase reporter, luminescence, overnight; active compounds read high. activation factor at 10 µM. 0.16% of 86,000 active. AID 750;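 active = activation factor of at least 2 for MT1-MMP transcription at 10 µM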
Smad3 FoxH1 inh: inhibitors of human Smad3 transcription factor binding; TR-FRET Smad3/Dy647-FoxH1 peptide binding, europium anti-His; inhibition, % at 25 µM; 0.29% of 88,000 active; AID 630;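 active = compounds that reduce the energy-transfer binding signal between the protein and its labelled peptide by more than half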
Target sequence (P84022 whole entry, looked up): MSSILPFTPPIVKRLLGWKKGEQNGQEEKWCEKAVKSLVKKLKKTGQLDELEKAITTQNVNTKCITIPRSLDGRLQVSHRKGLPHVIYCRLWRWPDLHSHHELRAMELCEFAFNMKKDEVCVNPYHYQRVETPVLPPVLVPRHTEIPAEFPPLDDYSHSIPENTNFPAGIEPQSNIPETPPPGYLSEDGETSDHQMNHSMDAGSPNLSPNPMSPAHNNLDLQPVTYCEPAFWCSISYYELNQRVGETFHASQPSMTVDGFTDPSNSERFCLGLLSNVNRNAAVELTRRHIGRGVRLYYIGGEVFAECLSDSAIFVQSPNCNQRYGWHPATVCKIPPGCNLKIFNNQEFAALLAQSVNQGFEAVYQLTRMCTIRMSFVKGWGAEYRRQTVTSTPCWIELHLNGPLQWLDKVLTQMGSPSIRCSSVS
Each line names hits and unclear results; the compound was inactive in the other large screens; [ ] = another dose, or the depositor's remark. In the library only some 3.5% were active in any assay of this set; here they are far more common.

CCCNC(=O)c1c(N)n(CC2CCCO2)c2nc3ccccc3nc12 (stereo not given)	Smad3 FoxH1 inh 60.6
CN(C)CS/C(N)=N/[C@H](O)C(Cl)(Cl)Cl	Smad3 FoxH1 inh 53.8 (no result: MMP13 inh, ERa SRC1 pot, ERa SRC1 inh, ERb coact inh, MT1-MMP txn act)
CCOCCN1CCC(OC(C)=O)C(C)C1 (stereo not given)	none (no result: ERa SRC1 pot, ERa SRC1 inh, ERb coact inh, Smad3 FoxH1 inh)
COc1cc2[nH]c(=O)n(-c3cccc(Cl)c3)c(=O)c2cc1OC	none
O=C(NCC(c1cccnc1)N1CCN(c2ccc(F)cc2)CC1)Oc1ccccc1 (stereo not given)	none
CCN(CC)c1ccc(N=Cc2c(O)n(-c3ccccc3C)c(=O)[nH]c2=O)cc1	none
CCC(C)C12CN3CCN(CC(C)(C3)C1=O)C2 (stereo not given)	none (no result: MMP13 inh)
CC(=O)Nc1ccc(OC(=O)N2CCCCC2)cc1	none (no result: MT1-MMP txn act)
CN(C)c1ccc(NC(=O)CN2C(=O)CN=C(c3ccccc3)c3ccccc32)cc1	ERb coact inh 52.9[fluorescence artefact?]
O=C(NCC1CC1)[C@@H]1C2c3ccccc3C(c3ccccc32)[C@@H]1C(=O)O	none (no result: MMP13 inh, ERa SRC1 pot, ERa SRC1 inh, ERb coact inh, MT1-MMP txn act)
Nc1nc(N)c(N=Nc2ccc([As](=O)(O)O)c(O)c2)c(N)n1	Smad3 FoxH1 inh 83.7 (no result: MMP13 inh, ERa SRC1 pot, ERa SRC1 inh, ERb coact inh, MT1-MMP txn act)
Cc1cc2c(s1)NC(=O)CN=C2c1cccs1	none
CCN(CC)Cc1c[nH]c2ccccc12	none
O=P(N[C@@H](c1ccccc1)[C@@H]1C[C@H]1CO)(c1ccccc1)c1ccccc1	none (no result: MMP13 inh, ERa SRC1 pot, ERa SRC1 inh, ERb coact inh, Smad3 FoxH1 inh)
O=C(C1CCC(=O)N1Cc1ccccc1Cl)N1CCC2(CC1)OCCO2 (stereo not given)	ERa SRC1 pot 809.1[fluorescence artefact?] (no result: MMP13 inh)
Clc1cccc(Cl)c1C1N2CCCN12 (stereo not given)	ERb coact inh 81.1[fluorescence artefact?] (no result: MMP13 inh, MT1-MMP txn act)
COc1ccccc1-n1c(O)c(C=NCc2ccc3c(c2)OCO3)c(=O)[nH]c1=O	none
CC[C@]1(OC(=O)CN)C(=O)OCc2c1cc1n(c2=O)Cc2cc3ccccc3nc2-1	none (no result: MMP13 inh, ERa SRC1 pot, ERa SRC1 inh, ERb coact inh, MT1-MMP txn act)
COCC(C)OC(=O)c1c(N)n(Cc2ccco2)c2nc3ccccc3nc12 (stereo not given)	ERb coact inh 57.6[fluorescence artefact?]
Nc1nc(N)c(N=Nc2ccc([As](=O)(O)O)cc2)c(=O)[nH]1	none (no result: MMP13 inh, ERa SRC1 pot, ERa SRC1 inh, ERb coact inh, MT1-MMP txn act)
C=CCOc1ccc(CC2C(=O)N(C)C(=O)N(C)C2=O)cc1	ERa SRC1 inh 57.4
O=C(O)C[C@H]1OCC=C2CN3CC[C@]45C6=CC(=O)C(=O)C([N+](=O)[O-])=C6N[C@H]4[C@H]1[C@H]2C[C@H]35	Smad3 FoxH1 inh 58.0 (no result: MMP13 inh, ERa SRC1 pot, ERa SRC1 inh, ERb coact inh, MT1-MMP txn act)
COC(=O)C(O)(c1ccc(N(C)C(=O)OC(C)C)cc1)C(F)(F)F (stereo not given)	ERb coact inh 68.0 (no result: MMP13 inh)
CC(=NCCCN1CCOCC1)c1c(O)n(-c2ccccc2C)c(=O)[nH]c1=O	none
CCNC(C)(C)[C@@H](SS)c1ccc(Br)cc1	Smad3 FoxH1 inh 95.7 (no result: MMP13 inh, ERa SRC1 pot, ERa SRC1 inh, ERb coact inh, MT1-MMP txn act)
O=C(Nc1ccc(Cl)cc1)Nc1nccs1	none (no result: MMP13 inh)
C=C(CC1(CNP(=O)(c2ccccc2)c2ccccc2)CC1)c1ccccc1	MT1-MMP txn act 2 (no result: MMP13 inh, ERa SRC1 pot, ERa SRC1 inh, ERb coact inh, Smad3 FoxH1 inh)
COc1ccc(CC(=O)N2CCN(C)CC2)cc1OC	none (no result: MMP13 inh)
Cn1c(=O)cc(SCC(=O)N2CCC3(CC2)OCCO3)c2ccc(Cl)cc21	Smad3 FoxH1 inh 55.7[fluorescence artefact?]
CC1=CC(=C2C(=O)NC(=S)NC2=O)C=C(C(F)(F)F)N1C	ERa SRC1 inh 52.2[fluorescence artefact?], ERb coact inh 63.4[fluorescence artefact?] (no result: MMP13 inh)
Nc1cc[c]([Hg])cc1.Nc1nc2c(ncn2[C@H]2O[C@H](CO)[C@@H](O)[C@@H]2O)c(=[SH+])[nH]1	Smad3 FoxH1 inh 72.8 (no result: MMP13 inh, ERa SRC1 pot, ERa SRC1 inh, ERb coact inh, MT1-MMP txn act)
CCOc1ccccc1N1C(=O)NC(=O)C(CCc2ccncc2)(CCc2ccncc2)C1=O	ERa SRC1 pot 384.0 (no result: MMP13 inh)
O=C(c1ccc2nc(-c3ccco3)c(-c3ccco3)nc2c1)N1CCC2(CC1)OCCO2	ERa SRC1 inh 56.5[fluorescence artefact?], ERb coact inh 75.9[fluorescence artefact?]
CC12CN3CC(C)(CN(C1)C3c1ccncc1)C2=O (stereo not given)	ERb coact inh 93.2[fluorescence artefact?]
CCOc1ccccc1-n1c(O)c(C=Nc2ccc(N(CC)CC)cc2)c(=O)[nH]c1=O	ERa SRC1 inh 61.5[fluorescence artefact?]
c1ccc(C2N3CCCN23)cc1 (stereo not given)	none (no result: MMP13 inh)
COc1ccc(Cn2c(N)c(C(=O)NCc3ccco3)c3nc4ccccc4nc32)cc1	ERa SRC1 inh 73.5
O=C(c1ccc(CS(=O)(=O)c2ccccc2)o1)N1CCC2(CC1)OCCO2	ERb coact inh 73.8[fluorescence artefact?]
Cc1c(C(=O)N2CCC3(CC2)OCCO3)oc2ccccc12	none
CN(C)c1ccc(NC(=O)CN2C(=O)CN=C(c3ccccc3)c3cc(Cl)ccc32)cc1	none (no result: MMP13 inh, MT1-MMP txn act)
Cc1ccsc1-c1nc(CSCC(=O)N2CCC3(CC2)OCCO3)c(C)o1	none (no result: MMP13 inh)
Cc1c(C(=O)N2CCC3(CC2)OCCO3)oc2ccc(S(=O)(=O)N3CCOCC3)cc12	Smad3 FoxH1 inh 66.5 (no result: MT1-MMP txn act)
COc1ccccc1N1C(=O)NC(=O)C(CCc2ccncc2)(CCc2ccncc2)C1=O	none (no result: MMP13 inh)
O=C1CN=C(c2cccs2)c2c(sc3c2CCCC3)N1	ERb coact inh 63.8[fluorescence artefact?]
CCOC(=O)c1c(N)n(Cc2ccco2)c2nc3ccccc3nc12	none
Nc1c(C(=O)NCc2ccco2)c2nc3ccccc3nc2n1Cc1ccc(F)cc1	none
